The values that follow come from PubChem BioAssay AID1347416 (National Center for Advancing Translational Sciences (NCATS), 2020).

Out of some 4,100 compounds screened, about 1,600 (39%) were called active. Roughly 25% stayed inconclusive and do not appear here. Calls come from the whole dose curve; as a rule, active = well fitted inhibition curve with a large enough effect; inconclusive = small, poorly fitted or top-dose-only effect; inactive = no such curve, though single readings can be large or run the other way. The list shows a part of the results. Entries that show only a call come without a potency.
Potency is the fitted concentration of half-maximal effect.

This assay can be described thus: qHTS Validation assay for Inhibitors of Plasmodium falciparum Dd2 growth in vitro. Note: nearly all actives have a fitted effect of over 70% in size. The conditions noted are these: P. falciparum Dd2 in RBCs, SYBR Green growth, 72 h; series mostly up to 28.7 µM. The procedure, abridged:
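P. falciparum Dd2-infected red blood cells (2.5% hematocrit, 0.3% parasitemia) grown 72 h at 37 °C under 5% O2 with compounds in a titration, 29 uM to 0.5 nM final. Growth read as SYBR Green-1 fluorescence after ~16 h lysis; artesunate 300 nM as positive control.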
As to `O=C(NCCCn1cccn1)C1Cn2cccc2C(=O)N1Cc1ccccc1` (configuration not stated), the Potency entry is “inactive”.
Regarding `Cc1[nH]cnc1CSCCn1ccnc1-c1nccn1C`, the Potency entry is “inactive”.
For `O=C(c1nnc(COc2ccc(OC(F)(F)F)cc2)n1-c1ccccc1)N1CCC[C@@H]1C(c1ccccc1)c1ccccc1`, the Potency is 8.41 µM (active).
In the case of `Cc1ccccc1Nc1cc(C)c2c(O)cccc2n1` it was 5.31 µM (active); in that of `COC(=O)c1c(NC(=O)/C(C#N)=C/c2ccccc2)sc2c1C(C(=O)OC)CC2` (configuration not stated), “inactive”.
Then `COc1ccc(C)cc1N(C(=O)COc1cccc(F)c1)c1nc2ccccc2s1`, with 5.96 µM (active); and `CC1(C)C(=O)N(Cc2ccccc2)[C@H]2CN(CC3CCOCC3)C[C@@H]2[S+]1(=O)[O-]`, with “inactive”.
On to `Cc1ccc(CN2CCOC[C@H]2c2ncc(C(C)(C)C)[nH]2)cc1`, for which the Potency is 13.7 µM (active).
With `COc1ccc(CCc2nc3nccc(-c4ccc5c(c4)OCCCO5)n3n2)cc1OC`, the Potency entry was “inactive”.
Take `O=c1nc2ccccn2c2ccc(S(=O)(=O)N3CCCCC3)cc12`: the Potency entry was “inactive”.
For `CC(C)N(C)Cc1nnnn1CC(=O)N1CCC(O)(c2cccnc2)CC1`, the Potency entry is “inactive”.
In the case of `CC1=C[C@@H](CNC(=O)COc2ccccc2)[C@H](C(C)C)C[C@H]1Cc1nnc(-c2cncn2C)o1`, the Potency was 13.3 µM (active).
For the molecule `CCn1nc(C)cc1C(=O)N1Cc2cnn(Cc3ccc(F)cc3)c2C1`, the Potency result is “inactive”.
In the case of `O=C(Nc1nnc(SCc2ccc(F)cc2)s1)c1ccccn1` it was 8.41 µM (active); in that of `Cc1noc(C)c1S(=O)(=O)N1CCc2nc3cc(-c4ccccc4)[nH]n3c(=O)c2C1`, “inactive”; in that of `COCCNc1cc(N2CCN(C3CCCCC3)CC2)c2noc3c2c1C(=O)c1ccccc1-3`, 15 µM (active).
In the case of `COc1cc(OC)cc(C(=O)N2CCC(c3nc(C4CCOC4)no3)CC2)c1` (configuration not stated) it was “inactive”; in that of `Cc1ccc(C2Cn3nnc(-c4noc(CNC(=O)c5ccccc5)n4)c3CO2)cc1` (configuration not stated), “inactive”.
In the case of `CC(C)N(Cc1nc2ccccc2[nH]1)C(C)C`, the Potency entry is “inactive”.
With `CCc1ccc(OCC(=O)N(Cc2ccc(C(C)C)cc2)C2CCS(=O)(=O)C2)cc1` (configuration not stated), the Potency entry was “inactive”.
Then `COc1cc(NS(=O)(=O)c2cnc(N)nc2)cc(OC)c1`, with “inactive”; and `Clc1ccc2c(N/N=C/c3cccc(Br)c3)ccnc2c1`, with 10.6 µM (active).
Turning to `CCn1cc(CN2CCCC(COc3ccccc3C(=O)N3CCCC3)C2)c2ccccc21` (configuration not stated), the Potency was 8.41 µM (active).
Then `CCc1ccc(Oc2c(C(F)(F)F)oc3c(CN4CCCC(C)C4)c(O)ccc3c2=O)cc1` (configuration not stated), with 1.33 µM (active); and `COc1ccc(-c2cc3c(=O)n(CCNC(=O)c4ccc(OC)c(OC)c4)ccn3n2)cc1`, with “inactive”; and `CC(C)CN1C(=O)c2cccn2CC1C(=O)O` (configuration not stated), with “inactive”.
Consider `CCOC(=O)c1c(CSC(=N)N)n(-c2ccc(C)cc2)c2cc(Br)c(OC(C)=O)cc12`, for which the Potency is 5.96 µM (active).
With `CCOc1ccc(CCNC(=O)Nc2ccccc2)cc1OCC`, the Potency is 5.31 µM (active).
Turning to `CCCCN(CC)CCCNC(=O)c1ccc2c(c1)N(Cc1ccc(C)cc1)C(=O)c1ccccc1S2`, the Potency was 1.88 µM (active).
With `COC(=O)c1ccc(NC(=O)CSc2nc3cc4ccccc4cc3[nH]2)cc1`, the Potency entry was “inactive”.
With `Cc1cc(C(C)c2ccccc2)c(O)c(CN2CCOCC2)c1C` (configuration not stated), the Potency was 2.99 µM (active).
For `O=C(Nc1ccc([N+](=O)[O-])cc1)Nc1nc(-c2ccc(Cl)s2)cs1`, the Potency is 2.99 µM (active).
Consider `CCOC(=O)c1cccc(NC(=O)CCn2c(-c3ccc(F)cc3)cc(C(=O)OCC)c2C)c1`, for which the Potency was 0.075 µM (active).
With `O=C(CCC1CCCC1)N1CC(c2nnc(-c3ccncc3)o2)C2(CCOCC2)C1` (configuration not stated), the Potency result was “inactive”.
For the molecule `NNC(=O)CN1C(c2cccc(Cl)c2)=Nc2ccc(Br)cc2C1c1ccccc1` (configuration not stated), the Potency was 2.66 µM (active).
On to `O=C(Nc1ccc(C2=NCCN2)cc1)c1ccc(C(=O)Nc2ccc(C3=NCCN3)cc2)c([N+](=O)[O-])c1`, for which the Potency is 0.237 µM (active).
On to `O=C(NCCC1=CCCCC1)C1CCN(C(=O)c2ncn3c2COC(c2ccccc2)C3)CC1` (configuration not stated), for which the Potency result was “inactive”.
Consider `COc1ccc(C(=O)OCCc2cc3ccccc3c(=O)o2)cc1`, for which the Potency result is “inactive”.
Take `O=C1c2cc(N3CCOCC3)nc(-c3ccccc3)c2CN1Cc1ccccc1`: the Potency was 21.7 µM (active).
Consider `COc1cccc(Nc2ccc3c(n2)C(C)(C(=O)NCC2CC2)CN(C)C3)c1` (configuration not stated), for which the Potency was 12.2 µM (active).
With `Oc1cc(Cc2ccccc2)cnc1CN1CCCCC1`, the Potency is 0.944 µM (active).
As for `Cc1nncn1C1CCN(S(=O)(=O)c2ccc(F)c(F)c2)CC1`, the Potency entry was “inactive”.
As to `O=C1NC2(CCN(C(=O)c3ccc(C(F)(F)F)cc3)CC2)COc2ccccc21`, the Potency is 8.41 µM (active).
Regarding `Cc1sc2ncnc(NCC3(N4CCOCC4)CCCCC3)c2c1C`, the Potency result was “inactive”.
On to `O=C(c1ccc2nc[nH]c2c1)N1CCCC2(C1)Nc1cccnc1NC2=NC1CCCC1` (configuration not stated), for which the Potency entry is “inactive”.
With `CCCCN(CCCC)CC(O)Cn1cc(/C=C/C(=O)c2ccccc2)c2ccccc21` (configuration not stated), the Potency is 1.68 µM (active).
With `CCOC(=O)c1c(NC(=O)c2ccccc2)sc2c(O)c(CN(CC)CC)ccc12`, the Potency was 0.15 µM (active).
As to `O=C1NC(=NC2CCCC2)C2(CCN(Cc3ccc(F)cc3)C2)N1c1cc(F)cc(F)c1` (configuration not stated), the Potency was 10.6 µM (active).
For the molecule `Cc1oc2ccc(O)c(CN(C)Cc3ccccc3)c2c1C(=O)Nc1cccc(C(F)(F)F)c1`, the Potency is 2.11 µM (active).
With `O[C@H]1CC[C@@H](Cc2cc(-c3ccc(F)cc3)on2)O[C@@H]1CNC1CCCCC1`, the Potency was 2.43 µM (active).
Then `CCCC(C)N1CC2(CCN(C(=O)Cn3nc(C)cc3C)CC2)OC1=O` (configuration not stated), with “inactive”; and `COc1ccccc1Cn1cc(C(=O)c2ccc(C)cc2)c(=O)c2cc(C)ccc21`, with “inactive”.
Turning to `O=S(=O)(c1cccc(F)c1)N1CCC2(CC1)CC(Cc1nc(C3CC3)no1)CCO2` (configuration not stated), the Potency result was “inactive”.
Regarding `O=C(CSc1ncn[nH]1)Nc1ccnc2ccccc12`, the Potency entry is “inactive”.
As to `Fc1ccc(F)c(Nc2c3c(nc4ccc(Cl)cc24)CCC3)c1`, the Potency result is “inactive”.
For the molecule `Cc1cc(C)cc(NC(=O)NCc2c(-n3cccc3)sc3c2CCCC3)c1`, the Potency result is “inactive”.
As for `COc1cccc(N2C(=O)C(CC(=O)Nc3ccccc3)N(CCc3sccc3C)C2=O)c1` (configuration not stated), the Potency entry was “inactive”.
In the case of `COc1cccc2c(=O)n(CC(=O)NCCc3ccccc3)ccc12` it was “inactive”; in that of `Cc1ccc(NC(=O)c2cc3n(n2)CC(c2ccc(Cl)cc2)OC3)cc1` (configuration not stated), “inactive”.
Then `O=C1Nc2ccccc2C12Nc1ccccc1-c1nc3ccccc3n12` (configuration not stated), with 6.68 µM (active); and `COc1ccc(N(CC(=O)NCc2ccccc2)C(=O)CCC(=O)Nc2cc(C)ccn2)c(OC)c1`, with 10.6 µM (active); and `CCOc1ccc(S(=O)(=O)Nc2ccc3oc4c(c3c2)CC(C)CC4)cc1` (configuration not stated), with “inactive”.
